ALR inh: inhibitors of human sulfhydryl oxidase ALR | actives 3.8% (n = 290,000) | inhibition, % (no concentration beside the values) | purified ALR, DTT oxidation, H2O2 HRP-luminol luminescence | AID 485317;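 active = mean replicate inhibition above about 79%, with every replicate also reaching it, limit read from the data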
Target sequence (P55789 whole entry, looked up): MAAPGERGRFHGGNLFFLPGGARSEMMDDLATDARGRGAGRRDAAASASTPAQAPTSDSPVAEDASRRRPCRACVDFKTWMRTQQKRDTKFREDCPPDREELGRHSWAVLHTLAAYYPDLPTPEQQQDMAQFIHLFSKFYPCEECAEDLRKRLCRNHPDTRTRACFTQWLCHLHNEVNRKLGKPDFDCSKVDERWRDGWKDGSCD
Rtt109 HAT inh: C. albicans Rtt109 histone acetyltransferase inhibition; actives 0.16% (n = 330,000); Q5AAJ8; AID 540336; purified Rtt109/Vps75, ThioGlo CoA-SH fluorescence, 4 h; inhibition, % at 34.9 µM;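 active = inhibition of at least 50% in every replicate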
LANA-H2A inh: blocks KSHV LANA binding to histone H2A/H2B | actives 0.6% (n = 320,000) | cell-free LANA-H2A/H2B peptide, fluorescence polarization | inhibition, % (test concentration not listed) | Q9QR71; in the data active = inhibition mostly above about 10%, no sharp cut-off; inactive = mostly below about 6.7%
PRMT1 FP inh: inhibitors of human PRMT1; AID 652257; actives 1.3% (n = 370,000); recombinant PRMT1, activity-based probe fluorescence polarization; inhibition, % at 2.79 µM;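 active = inhibition above about 21% made by adding two undisclosed values, limit read from the data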
Target sequence (Q99873 whole entry, looked up): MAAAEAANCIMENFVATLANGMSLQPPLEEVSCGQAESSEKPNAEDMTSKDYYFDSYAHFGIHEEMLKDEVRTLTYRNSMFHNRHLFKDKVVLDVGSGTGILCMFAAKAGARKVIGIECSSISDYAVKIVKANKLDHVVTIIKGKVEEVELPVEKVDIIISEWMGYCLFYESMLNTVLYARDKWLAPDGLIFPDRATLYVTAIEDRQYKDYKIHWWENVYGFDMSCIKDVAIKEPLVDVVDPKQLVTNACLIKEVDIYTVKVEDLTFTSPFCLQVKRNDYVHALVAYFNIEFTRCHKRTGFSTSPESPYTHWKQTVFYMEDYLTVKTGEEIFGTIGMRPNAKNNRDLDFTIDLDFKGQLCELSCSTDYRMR
ABHD5-PLIN5 inh: inhibitors of human ABHD5-perilipin-5 interaction | Q00G26+Q8WTS1 | Split G. princeps luciferase complementation, luminescence, 4 h | inhibition, % at 4 µM | actives 0.78% (n = 360,000) | AID 602281;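 active = inhibition above the mean inhibition across every tested compound plus 3 SD, cut at about 22% in these data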;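 note: 0% = DMSO only wells and the 100% control is not disclosed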
rCAG binder: r(CAG) repeat RNA binding; TO-PRO-1 dye displacement fluorescence; inhibition, % at 3 µM; actives 1.3% (n = 370,000);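 active = inhibition above the plate cutoff, the mean of all test compounds on that plate plus 3 SD, cut at about 35% in these data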;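 note: 0% = DMSO alone and 100% = 100 µM mitoxantrone as full dye displacement; higher means more dye released from RNA so lower well fluorescence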
* hit, by the source's call; i = inactive; ? = inconclusive; . = no result shown; + = active, no number. Hits are enriched below; roughly 5.9% of the tested compounds scored in any of these assays.

SMILES | ALR inh | Rtt109 HAT inh | LANA-H2A inh | PRMT1 FP inh | ABHD5-PLIN5 inh | rCAG binder
O=c1ccc2c(-c3ccccc3)c3ccc(O)cc3oc-2c1 | -1 | 1 | 61* | 90* | 10 | i
COc1ccc(S(=O)(=O)Nc2c(C(=O)O)[nH]c3ccccc23)cc1OC | 10 | -6 | -2 | -1 | -1 | 19
Brc1cccc(-c2n[nH]c(-c3ccccc3)n2)c1 | 8 | -4 | 17* | 1 | -3 | 8
O=C(CCN1CCCO1)N1CCCC(N2CCN(c3ccccc3F)CC2)C1 (centres undefined) | -10 | -5 | -1 | 7 | 4 | -5
CN(C)c1cccc(C(=O)NCC(c2ccco2)N(C)C)c1 (centres undefined) | . | -2 | 0 | -5 | -1 | 2
CN(C)/C=N/c1cc(=O)[nH]c(=O)n1CC1CC1 | -4 | 8 | 2 | -4 | 8 | 0
COc1cccc2c1C(=O)c1c(O)c3c(c(O)c1C2=O)CC(O)(C(C)=O)CC3OC1CC(O)C(O)C(C)O1 (centres undefined) | . | 2 | . | + | -7 | -16
C#CCOCCOCCOCCNc1nc(N2CCN(C(=O)[C@H](CCCN=C(N)N)n3cc(C(N)[C@@H](C)CC)nn3)CC2)nc(N2CCN(C(=O)[C@H](CCC(=O)O)n3cc([C@@H](N)CC(N)=O)nn3)CC2)n1 (some centres undefined) | 36 | 0 | -422 | 7 | 10 | 3
CCN(CC)c1ccc(NC(=O)C2CC3CCC2C3)cc1 (centres undefined) | 99* | 3 | 0 | 0 | -2 | -4
COc1ccc2oc(C)c(C(=O)NN)c2c1 | 85* | -5 | 7 | 0 | -2 | 0
C=C(C)CSc1nc2sc(C)c(C)c2c(=O)n1C | . | . | . | 1 | . | 1
CCOC(=O)c1c(N2C(=O)Nc3ccccc3N2O)sc2c1CCCCC2 | 95* | -12 | 3 | 2 | 0 | 27
CC(C)N1CCc2c(-c3nc4ccccc4s3)csc2C1 | . | . | . | -2 | . | .
COc1ccc(NC(=O)CC2SC(=NCC3CCCO3)NC2=O)cc1 (centres undefined) | 3 | 0 | 1 | 2 | 2 | 2
O=[N+]([O-])c1cc(Br)c(O)c(C=Nc2ccc(N3CCOCC3)cc2)c1 | 12 | 10 | -3 | 9 | -17 | 24
C=CCn1cccc(C(=O)Nc2ccc(N(C)C)cc2)c1=O | 99* | 5 | 2 | -1 | -3 | -1
COc1cccc(Nc2ccc(N3CCCCC3)cc2)c1OC | 100* | 4 | -1 | 24* | 10 | -2
COC(=O)c1ccc(CC2(C)C(=O)Nc3ccc(-c4cccc(C(F)(F)F)c4)cc32)o1 (centres undefined) | . | . | . | 4 | -4 | 1
S=C(c1ccc(-c2ccc(Cl)cc2Cl)o1)N1CCCC1 | 96* | . | -1 | -3 | 4 | 2
O=C(NCC1COCCO1)C1CCN(S(=O)(=O)c2cccs2)CC1 (centres undefined) | . | . | . | -1 | . | 0
Cc1cccc(CNC(=S)OCCN2CCCC23CCC(c2ccccc2)CC3)c1 (centres undefined) | . | . | . | -6 | . | .
CC(C)NC(=O)CCn1nnc(-c2cccs2)n1 | . | . | . | -2 | . | 1
COC(=O)Oc1ccc(/C=N/NC(=O)CSCc2ccccc2Br)cc1OC | 99* | 7 | 4 | -2 | -1 | 1
CC(=O)Nc1cccc(-c2csc(Nc3ccc(C)cn3)n2)c1 | 99* | 18 | 3 | -2 | 15 | 3
CCOC(=O)c1ccc(S(=O)(=O)N2CC(=O)Nc3ccccc32)cc1 | 99* | -7 | -1 | 3 | -5 | 8
SMILES | ALR inh | Rtt109 HAT inh | LANA-H2A inh | PRMT1 FP inh | ABHD5-PLIN5 inh | rCAG binder
CC(CC(=O)c1cccs1)CC(=O)c1cccs1 | 2 | ? | 0 | 0 | -5 | -4
CCCCN(CCCNC(=O)c1c(C)cc(=O)oc1C)c1ccccc1 | 99* | -8 | 0 | 2 | -5 | -1
COc1ccc(C(=O)CSc2nnc(-c3cccnc3)n2-c2ccccc2)cc1 | . | . | . | -3 | . | 2
O=C(Cc1cnn(-c2ccccc2)c1)c1ccc(O)c(O)c1O | 100* | ? | 6 | 39* | -30 | 34
C=CCN1[C@H](C#N)[C@@H](c2ccc(C#Cc3ccccc3OC)cc2)[C@H]1CO | . | . | . | 2 | . | 7
Clc1ccc(-c2nc3ccc(Cl)cn3c2Cc2cccc(Cl)c2)cc1 | . | . | . | 2 | -4 | 28
Cc1nn(-c2ccccc2)c2sc(C(=O)NCc3ccc4c(c3)OCO4)cc12 | . | . | . | 1 | . | 9
COc1ccc(CNc2ncc(-c3ccccc3)n2C)c(OC)c1OC | 65 | -1 | 1 | 0 | 5 | -6
CCOc1ccc(C=NNc2ccc(S(=O)(=O)Nc3ccccc3C(=O)O)cc2[N+](=O)[O-])cc1 | 5 | -2 | -1 | . | 5 | .
N#CNC(=Nc1cccc(C(F)(F)F)c1)SCc1ccc(C(=O)O)cc1 | 99* | -98 | 1 | -4 | 3 | 14
CC(=O)N1CCN=C1SCc1ccc(C(F)(F)F)cc1 | 99* | 19 | -3 | 3 | 2 | -4
CC1(C(=O)Nc2ccc3[nH]ncc3c2)CCN1C(=O)C1(c2ccccc2)CC1 (centres undefined) | . | . | . | -2 | -1 | -1
CN(c1nnc(N)s1)C1CCCCC1 | 99* | -9 | -2 | 4 | 4 | 0
CC12CCC(=O)C=C1C(F)CC1C2C(O)CC2(C)C1CCC2(O)C(=O)CO (centres undefined) | . | 18 | . | -1 | 3 | 3
CCN(CC)c1ccc(/C=N/NC(=O)CNC(=O)c2ccc3c(c2)OCCO3)cc1 | 87* | 12 | 8 | -2 | 10 | 6
CCSc1nnc(NC(=O)C2CCCN(S(=O)(=O)c3cnc[nH]3)C2)s1 (centres undefined) | 93* | -1 | -1 | -1 | -2 | -1
Cc1ccn2c(NC3CCCC3)c(-c3ccsc3)nc2c1 | 89* | 0 | 2 | 3 | -1 | 0
C[C@H]1[C@H](N(Cc2cccs2)Cc2cccs2)CC[C@@]23CCCN2C(=O)CCC[C@@H]13 | . | . | . | -3 | . | .
N#Cc1ccc(NC(=O)COC(=O)c2cccc(S(=O)(=O)N3CCCC3)c2)cc1 | . | . | . | -1 | 0 | 3
CCN(CC)c1ccc(NC(=O)c2c(C)noc2C)cc1 | 98* | -8 | 0 | 0 | 0 | -5
Cc1oc(-c2ccccc2)nc1CS(=O)CC(=O)NC1CCCC1 (centres undefined) | 99* | -2 | -4 | 6 | -1 | 3
Cc1cccc(NC(=S)NNC(=O)c2csc3c2CCCC3)c1 | 3 | 30 | -6 | -3 | -9 | 24
COc1ccc2[nH]c(=O)c(CN(C(=O)c3ccccn3)C3CCCCC3)cc2c1 | 99* | -4 | 5 | 3 | 1 | -7
Oc1sc(C=Nc2ccccc2)c2ccccc12 | 84* | ? | -6 | 1 | -16 | -20
CCOc1cccc(=O)c2c(C)n(Cc3ccccc3)c(C)c12 | 2 | -4 | 0 | 0 | 1 | 1
CCCS(=O)(=O)c1nnnn1-c1cccc(OC)c1 | 98* | 17 | 3 | . | 43* | .
Cn1c(=O)cc(OCCCC(=O)NCc2ccccn2)c2ccccc21 | -2 | 5 | 5 | 1 | -1 | -2

Screens: PubChem BioAssay, several laboratories
